# Test results taken from the supplement of paper PMC6555819.
# Test system: VDR:RXRa (NR concentration 270 nM, RXRa partner concentration 90 nM)
# Test: PBM binding z-score (relative to random genomic background probes); higher = stronger binding; sequences stand for … in GC…GCGATTGACAGCGTAGAATGAAGG
# Protocol: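 Protein-binding microarray (Agilent 4x180K custom design, double-stranded 60-nt probes: 5' GC cap, 34-nt variable region, 24-nt constant primer region; full probe sequence given). Purified or IVT nuclear receptor:RXRα heterodimers (3:1 NR:RXRα, mostly 270:90 nM) or homodimers were incubated for 1 h in PBS with 2% milk and no ligand, then detected with Alexa488 antibodies. Fluorescence from o1-orientation probes (~5 replicates averaged) was converted to z-scores against 500 random hg19 background probes. Variable regions are seed direct-repeat (DR0–DR5) sites, all their single-nucleotide variants and half-site ablations.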
row,Sequence,PBM binding z-score
1,CCTGCTACGTCAATGGTCAGCTAAAGCAGCTCGC,-0.379
2,AGAATGAGGTTAAGATCAGAGAAACAGAATACAT,1.11
3,TCGAGTAAGTTAGTCGGGGCATTCAGCCAACATA,-0.133
4,CCTACTGGGCCAAAAAGGACATTGATGCCGATAA,0.106
5,TCTCGCAGGACACGAAGGTCAGAGCTTTCCAGAG,1.57
6,GCATATAGGTAATACAAGGTGAAAGTACGATTGT,0.62
7,CGAACTAGGTCATTGAGAGGACAGTGAATAGTAA,2.92
8,TCATATAGGTCATACAGGTGAAAGTCGGCATCTA,5.01
9,ATCGAAAGGTCTAGGTGAGTATAGAGAAAGGGAA,0.435
10,AGAATGAGGTTATTCGTAGATCAGGGAAGAAAGT,1.78
11,TAACCTAGGTCAGATCGGGCCAGTATACGCTATA,1.52
12,ACTCGGACGACAAAGGTCAGAGCTACGCCAGTGA,2.76
13,CCGAGTAGGTTATGGGACATTCAGGCAACGGTGA,0.258
14,ACGGACAGGTGATGAAGGTAACTCAGGCTATCAT,0.367
15,CCTACTGGGCCAAAAAGGTCACTGATGCCGATAA,4.5
16,TGATATAGGTAAATGCTAGGTGAAAGTCCGATCT,0.142
17,CCTTACGGATCACTCCAGGTTATAGCATCGGAGT,0.59
18,CGTCCAAGGTCAATGCTAGGTTAGTGAAAGCATT,4.02
19,CAAACTAGGTCACCGGCAGGTCAAAGTCCGCATG,5.36
20,CCTAGGAGGACAGAAGGTCAGAGCTGTCCGCTTT,1.09

row,Sequence,PBM binding z-score
1,AGTCAAAGTTCATATAGGTAACGTAAGATATGCT,4.4
2,TCATATAGGAAAAAGGTGAAAGTCGGTGTGGTAA,1.21
3,TCGAGTAGATTAGGGGCATTCAGAATGGCGTCGA,0.295
4,TCTTGTAGATCAAGCGGGTTAAGAAAGCCTGAGT,0.54
5,CCAGACAGGTGAAAGGTAACTTAGTCTGGTACGC,0.744
6,CTACCAAGGCGAACAAGGTCGTTGATTACTATTC,2.59
7,TCTCGGAGGACACGAAAGCTCAGAGCTCGACATC,-0.282
8,CCTAACGGGTCACGAGGTTATAGCACGACGAGCG,4.74
9,CCGGCTGGGGCAAGGTTACCATAACGCACAGCCA,-0.269
10,AGTCAAGGTTCAGGACGAGGTAACGTAAAGCACG,2.03
11,CAAACTAGGACAAGAGGTCAAAGTCCGCTTCCCG,5
12,ACTTACGGGTCAACGATGTTATAGCACGCGTATA,4.93
13,AATACCGGGTCACTAGGCCAGAGTAGGTACGAAT,3.03
14,ATATGTAGGTTATCGGGTCATCCAGTTTGCGCAT,5.43
15,CTCGAATGGTCGTGCTCAGGTGAGTATACCAAAC,-0.155
16,ACTTACGGGTCAAAGAGGTTATAGCACGCGTATA,7.09
17,ACTAGCAGGCCAAGGTTCACTCAAGATTAGTCCG,2.01
18,ACTATTAGTTGAGACGAGAGCAACCGATAGGTTG,0.00985
19,ATCTCTAGGTAACAAGTTCCGTGAAAGAGAGGAC,0.0818
20,ATGGAAAGGTCGAAGGTGAGTATACCCACCCGAA,2.81
